This note sets out measurements from PubChem BioAssay AID430 (Sanford-Burnham Center for Chemical Genomics, 2006).

The whole screen tested about 63,000 compounds, of which about 1,100 (1.7%) were called active. What follows is part of a selection rich in actives, with near analogues and random picks from the rest. Entries with a potency or affinity are not part of this list. Unmarked numbers belong to inactive results. Rule as the data show it: active = cytotoxicity above about 50%; inactive = the rest.

A short description of this test: HPDE-C7 pancreatic duct cell viability loss – fluorescence, HTS (AID 430).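 Also: cells exposed to compound for 48 hours before viability readout; 0% = vehicle and 100% = reference cytotoxic drug.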 To be noted: HPDE-C7 pancreatic duct cells viability, at 10 µM, hits give high values.
Consider `O=C(Cn1cnc2ccccc2c1=O)c1ccc2c(c1)OCCO2`, for which the cytotoxicity is -6.3%. Next, `CCCCOC(=O)C(C)Nc1n[nH]c(=O)[nH]c1=O` (stereo not drawn): 8.9%; `CC(=O)Nc1cnc2ccccc2n1`: -6.4%. In the case of `CC(C)c1[nH]nc2c1C(C(C)C)C(C#N)=C(N)O2` (stereo not drawn), the cytotoxicity was -24.3%. The figure for `COc1ccc(CCN2CC(C(=O)O)CC2=O)cc1` (stereo not drawn) is 1.2%; for `Cc1cc(C)nc(-n2nc(C)cc2NC(=O)CN2CCC(C)CC2)n1` it is 0.1%. The figure for `CC[C@]1(O)C[C@@H]2CN(CCc3c([nH]c4ccccc34)[C@@](C(=O)OC)(c3cc4c(cc3OC)N(C)[C@H]3[C@@](O)(C(=O)OC)[C@H](OC(C)=O)[C@]5(CC)C=CCN6CC[C@]43[C@@H]65)C2)C1` is 67.3% (active); for `Cc1ccc(Cl)cc1N1CCN(Cc2nnnn2C2CCCCC2)CC1` it is -16%.

Regarding `CCc1cc(C(=O)Cc2cnn(-c3ccccc3)c2)c(O)cc1O`, the cytotoxicity was 14.9%. Next, `O=C(Nc1cccc2ccccc12)N1CCN(c2ccccc2)CC1`: 15.2%; `COc1ccc(Oc2cn[nH]c2-c2ccc(O)cc2O)cc1`: 9.4%; `CCOc1ccc2ccccc2c1C(=O)N1CCN(c2ccccc2)CC1`: 50.5% (active).

On to `C=CCn1c(SCc2csc(C)n2)nc2sc3c(c2c1=O)CCCCC3`, for which the cytotoxicity is 4.7%.

Consider `O=C(CC1COc2ccccc2O1)NC1CCCCC1` (stereo not drawn), for which the cytotoxicity was -3.9%. The figure for `COc1ccc(CN(C(=O)c2ccccc2OC)C2CCS(=O)(=O)C2)cc1` (stereo not drawn) is -0.4%; for `CCOC(=O)C1(C)NC(c2ccc(N(C)C)cc2)C2C(=O)N(CC)C(=O)C21` (stereo not drawn) it is -12.4%. The figure for `COc1ccc(C2=CC(c3ccc(F)cc3)n3nnnc3N2)cc1` (stereo not drawn) is -4%; for `Cc1cccc(N2CCN(C(=O)c3cn(C)c(=O)c4c3c3ccccc3n4C)CC2)c1C` it is 53.7% (active); for `CC(=O)c1cccc(S(=O)(=O)N(CCCO)Cc2cc3ccc(C)cc3[nH]c2=O)c1` it is -3.7%. Next, `Cc1ccc(-c2c3c(=O)n(C)c(=O)n(C)c3cn2Cc2ccccn2)cc1`: -3.1%; `O=C(Nc1ccccc1N1CCCC1)c1ccc(Br)o1`: 1.2%. In the case of `CCC(C)(C)n1nnnc1C(c1cc2cc(OC)ccc2[nH]c1=O)N1CCc2ccccc21` (stereo not drawn), the cytotoxicity is 2.6%.

As to `CC(C)(C)C1CCc2c(sc(NC(=O)c3cc(C4CC4)on3)c2C#N)C1` (stereo not drawn), the cytotoxicity was 30.3%. Next, `O=C(OCC(=O)N1CCN(C(=O)c2ccco2)CC1)c1ccccc1C(=O)c1ccc(Cl)cc1`: -5%. For the compound `CN(C)CCN1C(=O)C(O)=C(C(=O)c2ccco2)C1c1ccccc1F` (stereo not drawn), the cytotoxicity was -4.8%.

With `COc1ccccc1Nc1nc2ccccc2n1C`, the cytotoxicity was -9%. Next, `CS(=O)(=O)Nc1ccc(C(=O)NCCSCc2ccco2)cc1`: -13.9%; `O=C(Nc1ccc2nc(-c3ccc(Br)o3)[nH]c2c1)c1ccco1`: 44.7%; `CCC(=O)Nc1cc(NC(=O)CSc2ncc(-c3ccc(F)cc3)n2Cc2ccco2)ccc1C`: 3.8%. The figure for `CCSC1=C(C#N)C(c2cccs2)C(C(=O)OC)=C(C)N1` (stereo not drawn) is 13.4%; for `O=C(Nc1ccc2oc(-c3ccccc3)nc2c1)c1cccnc1` it is 18.1%; for `CC(C)(C)c1ccccc1NC(=O)c1ccco1` it is 15%. As for `Cc1ccc(S(=O)(=O)N2CCOCC2)cc1C(=O)O`, the cytotoxicity is -13.5%.

In the case of `CCCCn1c2nc3ccccc3nc2c2c(=O)n(C(C)CC)cnc21` (stereo not drawn), the cytotoxicity is -10.4%. In the case of `Cc1ccnc(Sc2nc3c(c(=O)[nH]c(=O)n3C)n2CCCc2ccccc2)n1`, the cytotoxicity is -9.5%. Turning to `Cc1c(NC(=O)C(C)OC(=O)CC2Sc3ccccc3NC2=O)c(=O)n(-c2ccccc2)n1C` (stereo not drawn), the cytotoxicity is -14.3%. The figure for `O=C1CCCC2=C1C(c1cccc(Br)c1)n1nc(-c3ccco3)nc1N2` (stereo not drawn) is -0.5%. Next, `COC(=O)c1ccc(NC(=O)C2CCCN2S(=O)(=O)c2ccc(F)cc2)cc1` (stereo not drawn): 2.5%; `O=C(N1CCOCC1)N1CCN(c2ccccn2)CC1`: -15.7%; `CCOc1ccc(-c2[nH]ncc2Oc2cccc(OC)c2)c(O)c1`: 55.5% (active). The figure for `COC(=O)c1cc(=O)n(Cc2ccco2)c(=Nc2ccc(F)c(Cl)c2)s1` is 82.7% (active); for `O=C(Nc1ccc(F)cc1)N1CCN(C/C=C/c2ccccc2)CC1` it is 11.6%. In the case of `Cc1c(NC(=O)OCCSc2nc(N(C)C)nc(N(C)C)n2)sc(=S)n1C`, the cytotoxicity is 59.5% (active). The figure for `COc1ccc(C(CNC(=O)Cc2cc(OC)c(OC)c(OC)c2)N2CCCC2)cc1` (stereo not drawn) is -31.8%; for `N#Cc1cc(Oc2cccc3cccnc23)c(-n2nnc3ccccc32)cc1C#N` it is 63.7% (active). For the compound `CCOC(=O)c1[nH]c2c(c1C)C(=O)CC(c1ccc(F)cc1)C2` (stereo not drawn), the cytotoxicity is 70.4% (active). Consider `COc1cc2c(cc1OC)C(/C(C#N)=N\O)=NC(C)(C)C2`, for which the cytotoxicity was 13%. The figure for `CCOC(=O)c1[nH]c2c(c1C)C(=O)CC(c1ccco1)C2` (stereo not drawn) is 70.2% (active); for `Cc1c(C(=O)OCc2ccccc2)[nH]c2c1C(=O)CC(c1ccco1)C2` (stereo not drawn) it is 65.7% (active). `Fc1ccc(C2=Nn3c(nnc3-c3n[nH]c4c3CCC4)SC2)cc1`: the cytotoxicity was 0.5%. The figure for `CN(C)c1ccc(-c2nn3c(-c4ccccc4Cl)nnc3s2)cc1` is 63.8% (active); for `CSc1ncc(Cl)c(C(=O)Nc2ccc(S(=O)(=O)N3CCOCC3)cc2)n1` it is 7.9%. Next, `C=C(C)c1cccc(C(C)(C)NC(=O)N2CCOCC2)c1`: 7.9%; `CCn1cc(SCC(=O)NCc2ccc3c(c2)OCO3)c2ccccc21`: 4.6%.

As for `COC(=O)c1c(NC(=O)c2ccc(Br)o2)sc(C)c1C`, the cytotoxicity was 11%. The figure for `CCOC(=O)c1[nH]c2c(c1C)C(=O)CC(c1ccc(OCC)c(OC)c1)C2` (stereo not drawn) is -5%; for `CCOC(=O)c1c(O)c2c(n(Cc3ccco3)c1=O)CCCC2` it is -1.8%. The figure for `COc1ccc(-c2n[nH]c(C)c2-c2ccc(Cl)cc2)c(O)c1OC` is -29.4%; for `O=C(O)CCc1cc(I)c(Oc2ccc(O)c(I)c2)c(I)c1` it is 92.3% (active); for `COc1ccc(-n2nnnc2S(=O)(=O)Cc2ccc(C(=O)O)cc2)cc1` it is 4.8%. The figure for `CN(C)CCCNC(=O)Cc1ccc(Br)cc1` is -3.8%; for `Cc1nnc2n1N=CC=C(c1ccccc1)S2` it is 57.5% (active); for `CCN1CCN(c2ncc(C(=O)Nc3ccccc3C(=O)OC)c3ccccc23)CC1` it is 25.8%.

For `O=C(c1ccco1)N1CCN(S(=O)(=O)c2cccs2)CC1`, the cytotoxicity is -11.8%.

With `NC(=O)C(F)(F)C12OC3C4C5CC(C6C5C3C61)C42` (stereo not drawn), the cytotoxicity is -3.7%. The figure for `COc1ccc2[nH]c(C(=O)O)c(CCC(=O)O)c2c1` is 5.8%; for `COc1ccccc1NC(=O)CN1CCN(Cc2ccccc2)CC1` it is 3%.

On to `Cc1ccc(S(=O)(=O)Nc2nc3ccccc3nc2NCc2ccco2)cc1C`, for which the cytotoxicity was -2.8%.
